# According to PubChem BioAssay (EPA / NIEHS):
# The source made the active and inactive calls. Rule for the calls: active = hit-call score of the fitted dose curve at least 0.9, where 1 is the maximum; inactive = score below 0.9.
# Experiment: ATG_M_19_CIS: Attagene CIS-FACTORIAL HepG2 Assay for M19 Transcription Factor (Internal Marker) (AID 2282939)
# Conditions: HepG2 Attagene CIS-FACTORIAL M19 internal marker reporter; actives raise or lower the signal
# Description: ATG_CIS is a cell-based, multiplexed-readout assay that uses HepG2, a human liver cell line, with measurements taken at 24 hours after chemical dosing in a 24-well plate.ATG_M_19_CIS is one of 52 assay component(s) measured or calculated from the ATG_CIS assay. It is designed to make measurements of mRNA induction, a form of inducible reporter, as detected with fluorescence intensity signals by Reverse transcription polymerase chain reaction (RT-PCR) and Capillary electrophoresis technology.Data from the assay component ATG_M_19_CIS was analyzed into 1 assay endpoint. This assay endpoint, ATG_M_19_CIS, was analyzed with bidirectional fitting relative to DMSO as the negative control and baseline of activity. Using a type of inducible reporter, measures of mRNA for gain or loss-of-signal activity can be used to understand the background control at the transcription factor-level as they relate to the gene . Furthermore, this assay endpoint can be referred to as a secondary readout, because this assay has produced multiple assay endpoints where this one serves a background control function. To generalize the intended target to other relatable targets, this assay endpoint is annotated to the background measurement intended target family, where the subfamily is internal marker.
# Human liver HepG2 cells are transiently transfected with multiple reporter transcription units (MRTUs) in 6-well plates using FuGene 6 reagent (Roche; 3 ml FuGene/1 mg DNA). The MRTU constructs are regulated by a cis-regulating element (promoter). […] A major difference between the CIS and TRANS system is that in CIS activities of endogenous TFs are measured, whereas the TRANS assay evaluates changes in activities of exogenous, chimeric NR-Gal4 proteins. […] At the end of 24 hour incubation, total RNA was isolated using TriZol reagent (Invitrogen). The isolated RNA is then reverse-transcribed using oligo(dT) primer and Mo-MLV reverse transcriptase (Invitrogen) with DNAse I (Ambion) treatment for 30 min. The one-tenth of the produced cDNA was amplified by PCR using Taq DNA polymerase (Invitrogen) and two reporter sequence-specific primers. The PCR products were fluorescently labeled by primer extension with 6-arboxyfluorescein (6-FAM) 5'-labeled reporter sequence-specific primer (2 min at 95 C, 20 s at 68 C and 10 min at 72 C) and these products were digested with 5U of HpaI (New England Biolabs) for 2h at 37 C. The fragments were purified using Qiaquick PCR columns (Qiagen), analyzed on an ABI 3130xL genetic analyzer (Applied Biosystems) with peak positions identified by using a set of X-rhodamine (ROX)-labeled MapMarker1000 molecular weight standards (BioVentures). The raw capillary electrophoresis data was processed using Attagraph software (Attagene).
Structure (SMILES),outcome,AC50
OC[C@@H](O)[C@@H](O)[C@H](O)[C@H](O)CO,inactive,–
CN1CCN(Cc2cc(-c3ccc4[nH]c(=O)oc4c3)co2)[C@@H](c2ccc(F)cc2)C1,inactive,–
Cc1nc(C)nc(N2C[C@@H](C)N(c3ccnc([C@@H](C)O)n3)[C@@H](C)C2)n1,inactive,–
CNCc1cc(F)ccc1Oc1ccc(Cl)c(Cl)c1,inactive,–
CCCCCCC(=O)OCC,inactive,–
CCCCCCCC=O,inactive,–
CCNc1cccc(C)c1,inactive,–
C=CCOC(=O)c1ccccc1C(=O)OCC=C,inactive,–
Nc1ccc2c(c1)C(=O)c1ccccc1C2=O,inactive,–
CCCCc1ccc2c(n1)[C@@H](c1ccc(OC)cc1C[C@H](C)C(=O)O)[C@H](C(=O)O)[C@H]2c1ccc2c(c1)OCO2,inactive,–
COc1cc(/C=C/C(=O)CC(=O)/C=C/c2ccc(O)c(OC)c2)ccc1O,inactive,–
NCC1(Cc2noc(=O)[nH]2)CCCCC1,inactive,–
CCOC(=O)CCC(=O)OCC,inactive,–
O=[N+]([O-])C(CO)(CO)CO,inactive,–
CC1=C(/C=C/C(C)=C/C=C/C(C)=C/CO)C(C)(C)CCC1,–,172 µM (active)
C1CCC(SSC2CCCCC2)CC1,inactive,–
CC=Cc1ccc(O)c(OC)c1,inactive,–
Cc1ccc(N(C)C)cc1,inactive,–
C[Si]1(C)O[Si](C)(C)O[Si](C)(C)O[Si](C)(C)O1,inactive,–
CCCCCCCCCCCCCO,inactive,–

Structure (SMILES),outcome,AC50
CC(C)c1ccc(C(=O)N=C(N)N)cc1S(C)(=O)=O,inactive,–
Nc1nc(N)c2nc(CNc3ccc(C(=O)N[C@@H](CCC(=O)O)C(=O)O)cc3)cnc2n1,inactive,–
CCOC(=O)C(C)(C)Oc1ccc(Cl)cc1,inactive,–
Cc1c(C(=O)O)c(O)cc2c1C(=O)c1c(O)c([C@@H]3O[C@H](CO)[C@@H](O)[C@H](O)[C@H]3O)c(O)c(O)c1C2=O,inactive,–
Cc1cccc(C)c1O,inactive,–
Cc1cccc([N+](=O)[O-])c1C,inactive,–
C[C@]12C=CC(=O)C=C1CC[C@@H]1[C@@H]2C(=O)C[C@@]2(C)[C@H]1CC[C@]2(O)C(=O)CO,inactive,–
CNC(=O)[C@H]1O[C@@H](n2cnc3c(NCc4cc(Cl)ccc4OCc4cc(C)no4)ncnc32)[C@H](O)[C@@H]1N,inactive,–
CCCc1cc(=O)[nH]c(=S)[nH]1,inactive,–
Nc1ccc(S(=O)(=O)c2ccc(N)cc2)cc1,inactive,–
CCCCCCCCCCCCCCCC,inactive,–
CCc1c(C(=O)NN2CCCCC2)nn(-c2ccc(Cl)cc2Cl)c1-c1ccc(Br)cc1,inactive,–
CCCCCCCCCCO,inactive,–
Cc1ccc(C(C)C)c(O)c1,inactive,–
O=c1c(O)c(-c2ccc(O)c(O)c2)oc2cc(O)cc(O)c12,inactive,–
CN[C@H]1CC[C@@H](c2ccc(Cl)c(Cl)c2)c2ccc(S(N)(=O)=O)cc21,inactive,–
CN1CCCC1=O,inactive,–
Cc1ccc(C)c(C)c1,inactive,–
CCCCCC(=O)O,inactive,–
NS(=O)(=O)c1cc2c(cc1Cl)NCNS2(=O)=O,inactive,–
